According to PubChem BioAssay (Tox21):
Records with an inconclusive call do not appear. The source made the active and inactive calls. Unless noted, calls come from the whole dose curve; as a rule, active = well fitted curve in the direction sought with a large enough effect in the repeat runs; inconclusive = weak or mixed curves; inactive = no such curve, though single readings can be large; an effect the other way counts as inactive or inconclusive.

Experiments:
[1] = qHTS assay to identify small molecule antagonists of the estrogen receptor alpha (ER-alpha) signaling pathway using the BG1 cell line in the presence of 0.1 nM 17-beta-estradiol - cell viability counter screen (AID 1259241); note: nearly all actives have a fitted effect of over 40% in size
In short: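 VM7Luc4E2, 4,000 cells/well, phenol red-free medium + 10% charcoal-stripped FBS; 24 hr plating; cpd + 0.1 nM E2 final, 22 hr 37C/5% CO2; CellTiter-Fluor 30 min, fluorescence.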

[2] = qHTS assay to identify small molecule antagonists of the androgen receptor (AR) signaling pathway using the MDA cell line in the presence of 0.5 nM R1881 - cell viability counter screen (AID 1259242); note: nearly all actives have a fitted effect of over 45% in size
In short: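 Fluorescence from CellTiter-Fluor, which reports protease activity of live cells, was read 30 min after reagent addition to MDA-kb2 cells that had been incubated 16 hr with compound and 0.5 nM R1881.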

[3] = qHTS assay to identify small molecule phospholipidosis (PLD) inducers (AID 1259344; active = well fitted curve in the direction sought with a large enough effect; an effect the other way counts as inactive or inconclusive; note: potency is the fitted concentration of half-maximal effect)
In short: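 Phospholipidosis is scored by imaging LipidTOX-stained pits in HepG2 cells exposed to compound for 24 h at 37 C; pit counts and integrated intensities per well and per cell serve as outputs.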

[4] = qHTS assay to identify small molecule HDAC inhibitors (AID 1259364); note: nearly all actives have a fitted effect of over 45% in size; note: potency is the fitted concentration of half-maximal effect; for activity change, negative = inhibition: top concentration of the series differs between compounds
In short: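 Endogenous HDAC class I/II activity was measured in wild-type HCT-116 cells by HDAC-Glo luminescence after 2 h compound treatment.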

[5] = qHTS assay to identify small molecule HDAC inhibitors - cell viability counter screen (AID 1259365); note: series mostly up to about 92 µM; nearly all actives have a fitted effect of over 50% in size
In short: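 Luminescence from CellTiter-Glo, developed 30min at room temperature, reports viability of wild-type HCT-116 cells treated 2hr with compounds at 37 C and 5% CO2 after overnight plating.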

[6] = qHTS assay to identify small molecule agonists of the sonic hedgehog signaling (Shh) pathway - cell viability counter screen (AID 1259366); note: nearly all actives have a fitted effect of over 50% in size
In short: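 Cytotoxicity counter screen run in the same wells as the Shh reporter assay. NIH/3T3 cells carrying a Gli1 response element–driven luciferase were treated with DMSO-dissolved compounds for 24hr, and live-cell protease activity was measured with CellTiter-Fluor.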

[7] = qHTS assay to identify small molecule antagonists of the sonic hedgehog signaling (Shh) pathway - cell viability counter screen (AID 1259367); note: nearly all actives have a fitted effect of over 55% in size
In short: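 Cells: 3T3 Gli1-Luc, 2,000/well, 4 hr pre-incubation. Compounds in DMSO, then conditioned medium. Incubation 24 hr, 37C, 5% CO2. CellTiter-Fluor at 23 hr, 1 hr, fluorescence.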

[8] = qHTS assay to identify small molecule agonists of the sonic hedgehog signaling (Shh) pathway (AID 1259368; calls by dose curve;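 note: NIH/3T3-derived 3T3Gli1-Luc cells carrying a stable Gli1-driven firefly luciferase reporter; series mostly up to about 92 µM; nearly all actives have a fitted effect of over 15% in size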)
In short: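 Luminescent signal was taken as a measure of Gli1-controlled luciferase expression in stably transfected NIH/3T3-derived cells that had been treated for 24 hr with compounds delivered in DMSO.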

[9] = target: Estrogen receptor (Homo sapiens) (UniProt P03372); test: qHTS assay to identify small molecule antagonists of the estrogen receptor alpha (ER-alpha) signaling pathway using the BG1 cell line in the presence of 0.1 nM 17-beta-estradiol (AID 1259244); note: nearly all actives have a fitted effect of over 50% in size
In short: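 Quantitative high-throughput screen in VM7Luc4E2 cells: compound plus 0.1 nM E2 (final), 22 h, 37C, 5% CO2; ONE-Glo added, 30 min room temperature, luminescence measured.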
% is set by controls: 0 for no effect and ±100 for the full control effect.

Chain of Estrogen receptor (Homo sapiens) (P03372 whole entry, looked up): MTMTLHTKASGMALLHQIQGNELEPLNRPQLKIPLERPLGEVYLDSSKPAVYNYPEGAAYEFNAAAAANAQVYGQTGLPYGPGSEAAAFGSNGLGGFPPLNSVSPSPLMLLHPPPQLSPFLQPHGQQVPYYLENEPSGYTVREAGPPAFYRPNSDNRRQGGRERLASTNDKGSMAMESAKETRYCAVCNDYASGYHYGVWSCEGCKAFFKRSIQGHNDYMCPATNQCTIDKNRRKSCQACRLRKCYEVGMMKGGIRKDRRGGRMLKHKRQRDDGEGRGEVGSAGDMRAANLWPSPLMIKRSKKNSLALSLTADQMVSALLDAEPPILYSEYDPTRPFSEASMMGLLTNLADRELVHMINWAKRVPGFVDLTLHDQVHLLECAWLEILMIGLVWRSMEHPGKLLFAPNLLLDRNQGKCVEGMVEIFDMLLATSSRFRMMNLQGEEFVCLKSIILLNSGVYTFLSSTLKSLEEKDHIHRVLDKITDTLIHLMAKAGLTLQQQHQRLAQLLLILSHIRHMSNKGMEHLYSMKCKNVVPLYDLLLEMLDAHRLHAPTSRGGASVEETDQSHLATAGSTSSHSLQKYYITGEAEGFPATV

O=C(O)/C=C/c1ccc(Cn2ccnc2)cc1
inactive: outcome [1] | outcome [2] | Potency [3] | Potency [4] | outcome [5] | Potency [6] | outcome [7] | Potency [8]

CC(C)CCOC(=O)CC(C)C
inactive: outcome [1] | outcome [2] | outcome [9] | outcome [5] | outcome [7] | Potency [8]

C=C(C)[C@@H]1CCC2=CC(=O)C[C@@H](C)[C@]2(C)C1
inactive: outcome [1] | outcome [2] | outcome [9] | outcome [5] | outcome [7] | Potency [8]

CCC(=O)c1cccc(Cl)c1
inactive: outcome [1] | outcome [2] | Potency [4] | outcome [5] | Potency [6] | outcome [7] | Potency [8]

C#CC(C)(O)CC(C)C (stereo not drawn)
inactive: outcome [1] | outcome [2] | Potency [4] | outcome [5] | Potency [6] | outcome [7] | Potency [8]

OCCCCCCO
inactive: outcome [1] | outcome [2] | Potency [4] | outcome [5] | Potency [6] | outcome [7] | Potency [8]

OC/C=C/c1ccccc1
inactive: outcome [1] | outcome [2] | Potency [3] | Potency [4] | outcome [5] | Potency [6] | outcome [7] | Potency [8]

CCC(C)OC(=O)N1CCCCC1CCO (stereo not drawn)
inactive: outcome [1] | outcome [2] | Potency [4] | outcome [5] | Potency [6] | outcome [7] | Potency [8]

COc1cc(C(=O)N2CCOCC2)cc(OC)c1OC
inactive: outcome [1] | outcome [2] | Potency [3] | Potency [4] | outcome [5] | Potency [6] | outcome [7] | Potency [8]

C=C(C)C(=O)NCCC[N+](C)(C)C
inactive: outcome [1] | outcome [2] | outcome [9] | outcome [5] | Potency [6] | Potency [8]

NC(CS)C(=O)O (stereo not drawn)
inactive: outcome [1] | outcome [2] | Potency [3] | Potency [4] | outcome [5] | Potency [6] | Potency [8]

C[C@H]1O[C@@H](n2cc(F)c(=O)[nH]c2=O)[C@H](O)[C@@H]1O
inactive: outcome [1] | outcome [2] | Potency [3] | Potency [4] | outcome [5] | Potency [6] | outcome [7] | Potency [8]

N#CCc1ccccc1[N+](=O)[O-]
inactive: outcome [1] | outcome [2] | Potency [4] | outcome [5] | Potency [6] | outcome [7] | Potency [8]

CO
inactive: outcome [1] | outcome [2] | Potency [3] | Potency [4] | outcome [5] | Potency [6] | Potency [8]

CCn1c(=O)c2c(nc(/C=C/c3ccc(OC)c(OC)c3)n2C)n(CC)c1=O
inactive: outcome [1] | outcome [2] | Potency [4] | outcome [5] | Potency [6] | outcome [7] | Potency [8]

N#CCN(CC#N)CCN(CC#N)CC#N
inactive: outcome [1] | outcome [2] | Potency [4] | outcome [5] | Potency [6] | outcome [7] | Potency [8]

Cc1cc(C)c(NC(=O)CN(CC(=O)O)CC(=O)O)c(C)c1Br
inactive: outcome [1] | outcome [2] | Potency [3] | Potency [4] | outcome [5] | Potency [6] | outcome [7] | Potency [8]

c1ccc(SCCSc2ccccc2)cc1
inactive: outcome [1] | outcome [2] | outcome [5] | Potency [6] | outcome [7]

NC(=S)Nc1cccc2ccccc12
inactive: activity change, negative = cytotoxicity [1] 7.82% [at 8.39 µM] | viability change, negative = cytotoxic [2] 0.661% [at 8.39 µM] | activity change, negative = inhibition [4] 2.32% [at 8.39 µM] | activity change, negative = cytotoxicity [5] -1.1% [at 8.39 µM] | viability change, negative = cytotoxic [6] -0.646% [at 8.39 µM] | viability change, negative = cytotoxic [7] 0.784% [at 8.39 µM] | activity change [8] -0.099% [at 8.39 µM, hits give high values]

OCC(O)[C@@H](O)[C@H](O)[C@H](O)CO[C@H]1O[C@H](CO)[C@@H](O)[C@H](O)[C@H]1O (stereo partly drawn)
inactive: outcome [1] | outcome [2] | Potency [4] | outcome [5] | outcome [7] | Potency [8]

Cc1ccccc1Br
inactive: outcome [1] | outcome [2] | Potency [4] | outcome [5] | Potency [6] | outcome [7] | Potency [8]

Cn1cnc2c(=O)[nH]c(N)nc21
inactive: outcome [1] | outcome [2] | Potency [4] | outcome [5] | outcome [7] | Potency [8]

Cc1c(C)n(CCN(C)C)c2ccc(C(=O)OCCN(C)C)cc12
active: Potency [3] 11.2 µM
inactive: outcome [2] | outcome [9] | Potency [4] | outcome [5] | Potency [6] | outcome [7] | Potency [8]

OC[C@H]1O[C@@H]2O[C@H]3[C@H](O)[C@@H](O)[C@@H](O[C@H]4[C@H](O)[C@@H](O)[C@@H](O[C@H]5[C@H](O)[C@@H](O)[C@@H](O[C@H]6[C@H](O)[C@@H](O)[C@@H](O[C@H]7[C@H](O)[C@@H](O)[C@@H](O[C@H]8[C@H](O)[C@@H](O)[C@@H](O[C@H]9[C@H](O)[C@@H](O)[C@@H](O[C@H]1[C@H](O)[C@H]2O)O[C@@H]9CO)O[C@@H]8CO)O[C@@H]7CO)O[C@@H]6CO)O[C@@H]5CO)O[C@@H]4CO)O[C@@H]3CO
inactive: outcome [1] | outcome [2] | outcome [5] | Potency [6] | outcome [7] | Potency [8]

Cc1ccccc1C(=O)O
active: Potency [4] 30.1 µM
inactive: outcome [1] | outcome [2] | outcome [5] | Potency [6] | Potency [8]

CCCCCCCCCCCCI
inactive: outcome [1] | outcome [2] | outcome [5] | Potency [6] | outcome [7] | Potency [8]
